From PubChem BioAssay
GLP-1R agonist: activates the human GLP-1 receptor | P43220 | HEK293 GLP-1R CRE-luciferase, luminescence, 4-6 h; cells express a hypersensitive GLP-1R form | Potency, µM (series often up to 45.6 µM), for inactives: top-dose activation, hits mostly activators | 380,000 compounds, 0.007% hits; note: potency is the fitted concentration of half-maximal effect; % of control where 0% means no effect
HEK293 tox: cytotoxicity in counter-screen for GLP-1R inverse agonists; 410,000 compounds, 0.13% hits; Potency, µM (top dose mostly 38.3 µM), inactives show at the highest dose activity change, negative = inhibition, actives largely listed as inhibitors; HEK293 cAMP-luciferase reporter cells, luminescence, 24 h; AID 624418;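 note: loss of luciferase light is scored as toxicity; potency is the fitted concentration of half-maximal effect; % is set by controls: 0 for no effect and ±100 for the full control effect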
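1536-well qHTS counterscreen of the MLSMR; 200 cells/uL, 12 h pre-incubation, 23 nL cpd, 24 h at 37 deg C 5% CO2, luciferase detection reagent, 12 min RT, luminescence. Inhibition = undesired.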
D3 antag: blocks the human D3 dopamine receptor | P35462 | D3R cells, DiscoveRx beta-arrestin luminescence, antagonist mode; active compounds read low | max response, negative = inhibition, % | 360,000 compounds, 2.5% hits; in the data active = max response below about -50%; inconclusive = no clear call, values can overlap the other calls; note: % is set by controls: 0 for no effect and ±100 for the full control effect
Target sequence (P35462 whole entry, looked up): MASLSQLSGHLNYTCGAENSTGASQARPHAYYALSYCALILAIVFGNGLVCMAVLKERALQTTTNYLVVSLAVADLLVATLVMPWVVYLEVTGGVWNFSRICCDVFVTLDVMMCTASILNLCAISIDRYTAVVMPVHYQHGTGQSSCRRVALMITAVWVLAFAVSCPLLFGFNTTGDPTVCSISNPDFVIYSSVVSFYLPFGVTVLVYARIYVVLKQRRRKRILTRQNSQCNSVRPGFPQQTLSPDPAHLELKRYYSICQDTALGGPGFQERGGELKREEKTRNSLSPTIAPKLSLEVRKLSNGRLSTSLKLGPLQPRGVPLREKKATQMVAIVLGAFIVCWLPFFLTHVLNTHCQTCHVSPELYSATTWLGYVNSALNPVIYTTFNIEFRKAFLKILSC
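Cells expressing the human receptor were seeded at 1500 cells/well, incubated overnight at 37 degrees C in 5% CO2, then exposed to library compounds with dopamine controls for 90 minutes at 37 degrees C before luminescent detection.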
ClpP mod: qHTS Assay for Activators of ClpP; ATP-dependent Clp protease proteolytic subunit (Bacillus subtilis (strain 168)), P80244; purified B. subtilis ClpP, FRET peptide cleavage, 20 min; Potency, µM (highest dose often 57.5 µM), for the others: at the top dose activity change, negative = active; 340,000 compounds, 1.9% hits; AID 651965, 2013; active = well fitted falling curve with a large enough effect; inconclusive = small, poorly fitted or top-dose-only effect; inactive = no such curve, though single readings can be large or run the other way; note: potency is the fitted concentration of half-maximal effect; the source files actives as falling curves though it sought activators and does not explain the sign; nearly all actives have a fitted effect of over 65% in size
Target sequence (P80244 whole entry, looked up): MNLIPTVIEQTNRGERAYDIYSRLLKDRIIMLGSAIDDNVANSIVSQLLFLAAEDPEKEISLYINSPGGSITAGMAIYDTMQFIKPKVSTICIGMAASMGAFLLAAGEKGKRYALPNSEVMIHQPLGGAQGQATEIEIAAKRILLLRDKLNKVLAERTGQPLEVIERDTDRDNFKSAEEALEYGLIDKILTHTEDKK
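ClpP 10 microg/mL final, pH 8 Tris/KCl buffer with BSA, glycerol, Tween-20; compound pinned in; FRET-FV substrate; RT 20 min; Ex320/Em430; ΔFRET vs ADEP 5.8 microM, DMSO, no enzyme.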
DRD3 agonist: activates the human D3 dopamine receptor; P35462; D3R DiscoveRx beta-arrestin cells, luminescence, 90 min; max activation, %; 410,000 compounds, 0.58% hits; in the data active = max activation above about 30%; note: 0% is about no effect
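Agonist-mode cell screen: cells plated at 1500/well and incubated overnight at 37 °C, then exposed to library compounds for 90 min at 37 °C. Detection reagent was added for 30–60 min at room temperature, and luminescence was read.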
GLP1R inv ag: inverse agonists of human GLP-1 receptor | P43220 | HEK293 GLP-1R CRE-luciferase, luminescence, 24 h; GLP-1R form is constitutively active | Potency, µM (titrated, usually from 38.3 µM), inactives show at the top dose activity change, negative = inhibition, actives largely listed as inhibitors | 410,000 compounds, 1.6% hits; note: potency is the fitted concentration of half-maximal effect; % is set by controls: 0 for no effect and ±100 for the full control effect; nearly all actives have a fitted effect of over 55% in size
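GLP-1R inverse agonism mode: basal reporter luminescence in engineered HEK293 cells measured after one day of compound exposure at 37 deg C, with a 12 min room-temperature detection step.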
An asterisk follows results filed as active; ? = inconclusive; . = no result given; [ ] = remark or other dose. A selection: hits, their analogues and other compounds. The true share with any hit is near 5.7%. Unless noted, calls come from the whole dose curve; as a rule, active = well fitted curve in the direction sought with a large enough effect; inconclusive = small, poorly fitted or top-dose-only effect, or another doubt; inactive = no such curve, though single readings can be large; an effect the other way counts as inactive or inconclusive.

SMILES	GLP-1R agonist	HEK293 tox	D3 antag	ClpP mod	DRD3 agonist	GLP1R inv ag
Cc1ccccc1C1C(C#N)=C2N=C(N)c3c(sc4c3CCCCC4)N2C2=C1C(=O)CCC2 (stereo not given)	2.2%	?	-75.8*	8.8%	-6.8	?
Cc1cc2oc(C(=O)Nc3c(C(=O)Nc4ccccc4)oc4ccccc34)cc(=O)c2cc1C	.	40.6%	.	-17.6%	-6.2	16.1%
CCCCCCC#Cc1ccc2c(c1)COc1c3ccccc3nn1-2	4.3%	-26.5%	21.1	-4.0%	0.5	-10.2%
CC(=O)N1c2ccccc2N=C(c2ccc(C(F)(F)F)cc2)C1C(=O)NC(C)C (stereo not given)	.	1.8%	-21.9	-7.0%	-9.7	-2.2%
CCOc1cccc(/C(O)=C2/C(=O)C(=O)N(CCOC)C2c2ccco2)c1 (stereo not given)	-0.8%	-4.3%	-55.0*	7.3%	-1.0	-0.3%
Cc1ccc(NC(=O)C(C)OC(=O)CCNS(=O)(=O)c2ccc(C)cc2)cc1 (stereo not given)	6.0%	12.9%[1.53 µM]	-10.0	31.6µM*	-9.9	-15.5%
Cc1ccc2c(c1)c1c(n2CC(O)CNC(C)(C)C)CCCC1 (stereo not given)	3.4%	-26.4%	15.3	?	8.2	10µM*
O=C1CC2(CCN(C(=O)c3ccccc3Br)CC2)Oc2ccccc21	-1.1%	22.9%	-21.5	28.2µM*	-11.1	?
Cc1c(CCOC(=O)c2ccc(Cl)cc2Cl)sc[n+]1CC(=O)c1ccc(Br)cc1	4.9%	?	-4.8	1.0%	-2.0	10µM*
NC(c1csc(NC(=O)Nc2ccccc2Cl)n1)C1CCCCC1 (stereo not given)	8.5%	-6.4%	-27.6	0.1%	58.4*	6.1%
Cc1ccc(Cl)cc1N(CC(=O)Nc1cccc(N(C)S(C)(=O)=O)c1)S(C)(=O)=O	3.5%	-1.5%	-11.9	-1.1%	-17.1	-29.2%
Cc1ccc(Cn2c(CNC(=O)c3ccccc3Br)nc3cccnc32)cc1	.	-2.4%	.	-6.9%	2.6	0.5%
Cc1ccc(S(=O)(=O)N2C[C@H]3C(=O)C[C@@H](c4ccccc4)N(S(=O)(=O)c4ccc(Br)cc4)[C@H]3C[C@H]2c2ccccc2)cc1	1.0%	1.5%	0.8	-9.3%	10.9	-20.5%
CC[N+]1(CC(=O)c2ccc(OC)cc2)CCCCC1	.	.	.	0.9%	.	.
Cc1cccc(-n2ccnc2SCC(=O)Nc2nccs2)c1	8.6%	-2.8%	0.0	1.7%	-12.1	11.5%
Cc1nn(-c2ccccc2)c2[nH]c(=O)c(CNCc3ccc4c(c3)OCO4)cc12	1.1%	-14.5%	-64.8*	-26.5%	2.7	8.3%
CN(C)C(=O)c1ccc2c(c1[N+](=O)[O-])C(=O)c1ccccc1C2=O	-2.3%	-16.6%	?	0.5%	-9.4	12.5%
CCN(C/C=C/c1ccccc1OC)Cc1ccccc1	-4.7%	0.2%	-81.9*	.	-24.7	-16.7%
C=CCc1cccc2cc(C(=O)NCCc3c(C)[nH]c4c(C)cccc34)c(=O)oc12	-6.4%	-6.6%	.	4.7%	5.8	-2.5%
COc1cc(OC)c(NC(=O)CN(C)S(=O)(=O)c2ccc3c(c2)CCCC(=O)N3)cc1Cl	-3.7%	-9.2%	.	-2.8%	8.1	18.4%
Cc1cc(SCC(=O)N/N=C/c2ccccc2C(=O)O)c(C)cc1Br	6.0%	5.7%	0.0	.	0.0	-34.1%
O=C(CNC(=O)C(c1ccccc1)c1ccccc1)N/N=C/c1ccc(O)cc1O	3.7%	-20.8%	19.4	-9.1%	32.5*	?
CCCCNc1c(-c2ccc(SC3CCCCC3)cc2)nc2cnccn12	11.0%	125.1%	106.4	28.2µM*	39.7*	?
CC1CN(C(=O)/C=C/c2ccc3c(c2)OCO3)CC(C)O1 (stereo not given)	9.2%	6.8%	-19.4	28.2µM*	4.2	0.0%
Cc1ccc(-c2nn(-c3ccc(F)cc3)c3c2cnc2cc(F)c(F)cc23)cc1	-1.9%	-10.1%	.	-11.4%	8.2	-1.2%
SMILES	GLP-1R agonist	HEK293 tox	D3 antag	ClpP mod	DRD3 agonist	GLP1R inv ag
CCOC(=O)c1cc(C(=O)NN)c(C)nc1C	1.9%	2.3%	?	-3.7%	-1.7	0.0%
COc1ccc(-c2cc(-c3cccs3)nc(OC)c2C#N)cc1OC	0.0%	-5.7%	27.2	31.6µM*	5.7	-12.2%
Clc1ccc(CN2CCC(c3ccccc3)CC2)cc1	-3.1%	-5.1%	-130.7*	-1.2%	0.6	-1.6%
Cc1cc(Br)cn2c(Cc3cccc(Cl)c3)c(-c3cccc(Cl)c3)nc12	3.5%	3.7%	5.5	-9.1%	0.8	10µM*
CCc1ccc(C(O)(CNCc2ccccc2)c2ccccc2)cc1 (stereo not given)	-4.8%	-16.6%	0.0	-1.7%	-19.2	11.2µM*
CCc1ccc(N2CSC3=C(C#N)C(c4cccs4)CC(=O)N3C2)cc1 (stereo not given)	1.8%	-3.7%	-60.8*	4.0%	3.4	-9.3%
Cc1nn2c(nc(N3CCCCC3)c3ccccc32)c1C=O	10.1%	10.2%	18.9	12.6µM*	0.9	49.8%
O=C(Nc1ccc2c(c1)OCCO2)C1C(c2ccccc2)=Nc2ccccc2N1C(=O)c1cccnc1 (stereo not given)	.	-4.1%	1.1	-19.3%	3.5	15.9%
O=C(OCC(=O)N1CCOCC1)c1ccc2ccccc2c1O	1.6%	6.6%	12.4	28.2µM*	3.4	4.0%
CC(C)=CCc1c(O)cc(O)c2c(=O)c3c(CC=C(C)C)c(O)ccc3oc12	-3.8%	?	1.8	-2.7%	0.0	10µM*
Cc1c(CCOC(=O)C2C3CC4CC(C3)CC2C4)sc[n+]1CC(=O)c1ccc(Br)cc1 (stereo not given)	-54.8%	?	?	0.4%	-18.7	11.2µM*
CC1=C(O)C(=O)C(c2c(C)cc(C)c(Br)c2C)=C(O)C1=O	-5.9%	-26.8%	-15.6	0.7%	-2.8	?
O=C1OC(c2cc(I)c(O)c(I)c2)(c2cc(I)c(O)c(I)c2)c2ccccc21	-3.7%	.	.	.	.	.
CCOC(=O)c1cnc(-n2nc(C)cc2C)nc1NC	9.6%	?	?	31.6µM*	0.8	?
CC(C(=O)Nc1cc(Cl)cc(Cl)c1)N1CCCC1 (stereo not given)	13.1%	2.8%	-110.0*	-1.5%	-16.5	12.6µM*
Cc1cc(C)c(OCC(O)CN2CCN(c3ccccn3)CC2)c(C)c1 (stereo not given)	-0.2%	-16.4%	0.3	-1.2%	106.0*	?
COc1cnc(-c2ccccn2)nc1Oc1ccc(Cl)c2ccccc12	14.4%	?	-93.6*	1.3%	-6.8	0.0%
O=C(CO)[C@@H](O)[C@H](O)[C@@H](O)CO	.	.	.	.	-16.2	.
